Source: ChEMBL document CHEMBL3988442, “University of Dundee, Small-Polar-MMV Screening Library” (2021)
Among all 48,000 compounds or so, about 13,000 (27%) showed an effect of 50% or more. The list shows a part of the results.

system: Wolbachia pipientis; assay: Anti-Wolbachia Cell-Based Screen; format: functional; parameters: scale not given: in the data most compounds retested in dose-response had high values; conditions: 5 µM

| Structure (SMILES) | Percent Effect [%] |
| --- | --- |
| CN(Cc1cc(C2CC2)[nH]n1)Cc1cc2ccc(F)cc2[nH]c1=O | -8.263 |
| O=C(C1CC1)N1CCN(C(=O)C2CC(=O)N(c3ccccc3Br)C2)CC1 (configuration not stated) | 9.914 |
| CN1CCN(C)C2(CCN(Cc3ccc(C4CCCO4)s3)CC2)C1 (configuration not stated) | -8.087 |
| COc1c(CNCc2cccnc2N2CCOCC2)c(C)nn1C | 98.1 |
| OC1(CN2CCCC2)CCCN(Cc2cnc(-c3ccccc3)nc2)C1 (configuration not stated) | 1.78 |
| OC[C@H]1CCCN1c1nccc(-c2c[nH]nc2C2CCCCC2)n1 | 103.3 |
| Cc1nc(CN2CCO[C@H]3CN(C(=O)c4cccn4C)C[C@H]32)cs1 | 4.285 |
| CC(C#N)CN(C)C(=O)CCNC(=O)OCC(F)(F)F (configuration not stated) | 112.9 |
| COC(C)(C)CNC(=O)C1CCC(=O)N(C2CCCC2)C1 (configuration not stated) | -37.87 |
| COCC1Cn2nnc(-c3cnn(C)c3)c2CN1Cc1ccc(C)s1.O=C(O)C(F)(F)F (configuration not stated) | -9.357 |
| Cc1nc(CNCC2CCCN2c2cccnn2)no1 (configuration not stated) | 8.82 |
| COc1ccc2c(c1)OC1(CCN(Cc3ccccc3C)CC1)CC2=O | 114.8 |
| CCn1cc(NC(=O)C2CCN(Cc3nc(C(C)C)no3)CC2)cn1 | 89.67 |
| CCN(C(=O)c1nc2c(s1)CCCN2S(C)(=O)=O)C(C)C | 111.8 |
| O=C(c1cccc(O)n1)N1CCC(O)(CN2CCC(F)(F)CC2)C1 (configuration not stated) | 119.2 |
| O=C(c1cc(-n2cccn2)ccn1)N1CCOc2ncccc21 | -22.54 |
| Cc1ccc(S(=O)(=O)N2CCCC(c3n[nH]cc3C(=O)N(C)C)C2)cc1 (configuration not stated) | 125.7 |
| CCN(CC)S(=O)(=O)c1ccc2c(c1)N(Cc1cccnc1)C(=O)CS2 | 103.1 |
| CCOCC1CN(Cc2cccnc2OC)Cc2cnn(C)c21.O=C(O)C(F)(F)F.O=C(O)C(F)(F)F.O=C(O)C(F)(F)F (configuration not stated) | 2.379 |
| O=C(Nc1cccc(OC(F)F)c1)C1CN(S(=O)(=O)C2CC2)C1 | 10.08 |
| C=C(C)COc1ccccc1NC(=O)N1CCOCC1CO (configuration not stated) | 6.942 |
| CCOC1COC2(CCN(C(=O)c3cccc(C)n3)CC2)C1.O=C(O)C(F)(F)F (configuration not stated) | 94.67 |
| CCc1nc(CN2CCCN(C(=O)COCC3CC3)CC2)cs1 | -1.235 |

| Structure (SMILES) | Percent Effect [%] |
| --- | --- |
| CCCc1cc(C(=O)N2C[C@@H](C)[C@](O)(C3CCC3)C2)[nH]n1 | -1.382 |
| CCCn1cc(C(=O)N2CCCC2(C)c2nc(C)cc(C)n2)cn1 (configuration not stated) | 137.7 |
| N#Cc1ccnc(N2CCC(NCCN3CCOCC3)CC2)c1 | -1.692 |
| COc1ccccc1C(NC(=O)C1CCCC1)c1noc(C)n1 (configuration not stated) | -4.234 |
| O=C([C@@H]1Cc2[nH]cnc2CN1C(=O)NC1CCCCC1)N1CCCC1 | 6.906 |
| Fc1ccc(-c2nnc(CN3CCCC(Cn4cncn4)C3)o2)cc1 (configuration not stated) | 112.2 |
| CC(=O)N(CCc1ccccc1)CC(=O)NC(C)(C)C#N | -33.05 |
| CC(C)N(C)Cc1ncn2c1CN(CC(=O)N(C)C)CCC2 | -4.555 |
| Cc1cc(C)c(CNC(=O)NCc2ccc3c(c2)CCC3)c(=O)[nH]1 | -7.046 |
| CCn1c(C2CCN(C(=O)c3cc(CC(C)C)on3)CC2)nn(C)c1=O | 100.4 |
| Cc1cccc(CN2C[C@@H]3[C@@H](C(=O)NCC(C)C)CCS(=O)(=O)[C@@H]3C2)c1.O=C(O)C(F)(F)F | 114 |
| COc1ccc(-c2nnc([C@H]3CCN(CC4CC4)C3)o2)cc1 | 1.558 |
| N#CC1COCCN1C(=O)c1ccc2[nH]ccc2c1 (configuration not stated) | 142.7 |
| COCC1CN(Cc2ccoc2)Cc2cn(CC3CCCC3)nc21 (configuration not stated) | -3.642 |
| N[C@@H](C(=O)N1CCN(c2ccccc2Cl)C(=O)C1)c1ccccc1 | 1.545 |
| Nc1ccc(CC2COc3ccccc3C2)cn1 (configuration not stated) | 18.77 |
| O=C(NCC1CC1)[C@H]1CC[C@@H]2[C@@H](CCN2Cc2nccs2)O1 | 114.7 |
| CCC(C)N(Cc1sccc1C)C(=O)c1ccc2cccnc2n1 (configuration not stated) | 114.4 |
| Cc1noc(CCCC(=O)N2CCNC(=O)C2)n1 | -6.568 |
| CC(CNCc1ccc(Cl)c(Cl)c1)Oc1ccccn1.Cl (configuration not stated) | 9.6 |
| COCCn1cc(NC(=O)NCC(C)N2CCOCC2)cn1 (configuration not stated) | -7.646 |
| Cc1cnn(CC2CCCN2Cc2nc3ccccc3nc2C)c1 (configuration not stated) | 3.797 |
| CN(C)C(=O)CO[C@H]1CN(Cc2cccc(C#N)c2)[C@@H]2COC[C@H]12.O=C(O)C(F)(F)F | -2.281 |

| Structure (SMILES) | Percent Effect [%] |
| --- | --- |
| Cn1ncc2c1CCCC2NCc1ccc(Cl)s1 (configuration not stated) | -1.294 |
| Cc1cnc(C(=O)N(CCN(C)C)Cc2ccc(Cl)cc2)cn1 | 18.7 |
| CN1CCC(C(=O)N2CCC(c3ccc4c(N)n[nH]c4n3)CC2)CC1 | 104 |
| Cc1ccc(C(=O)N2CCN(S(C)(=O)=O)CC2)cc1N1CCNC1=O | 0.6513 |
| N#Cc1ccc(C(=O)N2C[C@@H](CN3CCCC3)C[C@H](CO)C2)cc1 | 5.863 |
| Cc1nc(C)c(C)c(NCc2cnn3cccnc23)n1 | -1.599 |
| Cc1ccc(S(=O)(=O)N2CCOCC2C#N)cc1Br (configuration not stated) | -3.449 |
| O=C(O)C1(Cc2ccccc2Cl)CCN(c2ncccn2)CC1 | 4.771 |
| CCCc1noc(CCC(=O)N2CCCC2c2ccsc2)n1 (configuration not stated) | 2.757 |
| Cn1cnnc1CC1CCN(Cc2c(Cl)cncc2Cl)CC1 | -0.137 |
| CN1CCN(CC2CC2)C(=O)C12CCN(C(=O)c1cnccn1)CC2 | -10.28 |
| Cc1ocnc1C(=O)N1CCN(CCOc2ccccc2)CC1 | 109.9 |
| CSCC(C)C(=O)NCc1c(C)nc2cc(=O)[nH]n2c1C (configuration not stated) | -19.78 |
| Cc1cnccc1CN1CCN(C)C2(CCC(=O)N(CC3CC3)CC2)C1 (configuration not stated) | -0.1133 |
| Cc1nc(NC2CCCC2)cc(C2CCN2C(=O)c2cccnc2)n1 (configuration not stated) | -5.726 |
| CCc1ccc(CN2C[C@@H](c3nc(C)no3)C[C@H]3OCC[C@H]32)o1.O=C(O)C(F)(F)F | 3.351 |
| O=c1c2cnc(N3CCCC3)nc2ccn1-c1cccc(C(F)(F)F)c1 | 0.9271 |
| O=C(NCc1ccco1)[C@@H]1CC[C@@H]2[C@@H](CCN2Cc2ccc(F)cc2)O1.O=C(O)C(F)(F)F | -0.4343 |
| Cc1[nH]ccc1C(=O)N1CCOCC12CCCC2 | 102.2 |
| O=C(Cc1ccccn1)N1CCc2ncnc(N3CCCC3)c2CC1.O=C(O)C(F)(F)F | -1.895 |
| O=C(NCCNC(=O)c1ccc(Br)cc1)c1ccc(O)cc1 | 3.17 |
| c1cnc(CC2CCN(c3cnccn3)CC2)cn1 | 139.5 |
| O=C(Cn1cc(C2CC2)nn1)NC(c1ccc(Cl)cc1)C1CC1 (configuration not stated) | -3.06 |

| Structure (SMILES) | Percent Effect [%] |
| --- | --- |
| CC(CO)(NCc1noc(Cc2ccccc2)n1)C1CCCCC1 (configuration not stated) | 91.55 |
| CC(=O)N1CCN2C(=O)N(Cc3ccc(F)cc3)C[C@H]2C1 | -0.8027 |
| CC(C)CN1CCCn2nc(CNC(=O)CN3CCOC3=O)cc2C1 | 1.752 |
| COc1ccc(C)cc1CC(=O)NC(CC(=O)O)c1ccc(F)cc1 (configuration not stated) | 6.211 |
| Cc1cc(-c2nn(C)c(Cl)c2CN2CCOCC2CC(N)=O)no1 (configuration not stated) | -10.25 |
| CCn1cc(CN2CCCC(CO)(CCc3ccccc3)C2)c(C)n1 (configuration not stated) | -0.5849 |
| Cc1cc(CC(=O)NC2CCCN(c3ccccc3F)C2=O)n[nH]1 (configuration not stated) | 95.19 |
| CCOCc1ncn2c1CN(S(=O)(=O)c1ccc(F)cc1)CC2 | 3.769 |
| Cc1ccc2c(c1)OC(C)CN2C(=O)Cc1ccc(C)nc1 (configuration not stated) | -1.859 |
| CC(C)CC(=O)N1CC(=O)c2sc(Nc3ccc(C#N)cc3)nc2C1 | 99.17 |
| O=C(O)C(F)(F)F.O=C(O)C(F)(F)F.O=C(O)c1cc2c(nc1-c1cncnc1)CCN(C1CCOC1)CC2 (configuration not stated) | -20.41 |
| Cc1cc(NC(=O)N2CCCC(O)C2)nn1-c1ccccc1Cl (configuration not stated) | -23.68 |
| CC(=O)N1CCC2(CC1)CC[C@@]1(C(=O)N(C)C)CN(S(C)(=O)=O)C[C@@H]21 | -18.69 |
| O=C(C1CCOCC1)N1C[C@@H](F)[C@@H](OCc2nc3cc(F)ccc3[nH]2)C1 | -12.95 |
| Cc1cc(NC(=O)N2CCN(C)CC2C)n(C(C)(C)C)n1 (configuration not stated) | -1.035 |
| CN(C)c1cccc(C2CCCN2S(N)(=O)=O)c1 (configuration not stated) | -8.581 |
| Cc1cccc(NC(=O)N2CCn3cnc(COCC4CC4)c3C2)c1 | 96.57 |
| CCN(CCC(=O)OC)S(=O)(=O)c1cnc2c(c1)c(C)nn2C | 10.85 |
| O=C(NC[C@H]1CCCC[C@H]1O)c1cccc2[nH]c(-c3ccco3)nc12 | 127.5 |
| COCc1cccc(C(=O)N2CCCN(C(=O)OCC(C)C)CC2)c1 | 8.994 |
| c1cnc(NCC2Cn3nnc(-c4ccsc4)c3CO2)nc1 (configuration not stated) | -8.794 |
| O=S1(=O)CCC(n2cc(CNCC3(c4ccccc4)CC3)cn2)C1 (configuration not stated) | 4.552 |
| CSc1ccc2cc(CN(C)CCCN(C)C)c(=O)[nH]c2c1 | -7.905 |

| Structure (SMILES) | Percent Effect [%] |
| --- | --- |
| O=C(NCc1cn2cccnc2n1)C1CC(=O)N(Cc2ccccn2)C1 (configuration not stated) | -14.07 |
| Cc1noc(C)c1CN(C)C(=O)c1ccc2c(c1O)OC(C)(C)C2 | -18.28 |
| Cl.Cn1ccnc1CNC(=O)c1cnc(C2CCNCC2)cn1 | 74.03 |
| CCc1ccc(S(=O)(=O)Nc2c(C)cccc2C(=O)O)s1 | -3.804 |
| Cc1nn(C)c(Oc2ccc(Cl)cc2)c1CN1CC[C@H](CO)[C@@H](O)C1 | -1.259 |
| COC(=O)CC(c1ccccc1)c1oc(C)cc(=O)c1O (configuration not stated) | 9.59 |
| Cc1cccc(C(C)(C)CNC(=O)CN(C)c2cnccn2)c1 | 2.301 |
| CCc1cnc(CN(C(C)=O)C2CCN(CCS(C)(=O)=O)C2)o1 (configuration not stated) | -15.83 |
| Cc1cnn(CC2CCCN2C(=O)Cc2n[nH]c3ccccc23)c1 (configuration not stated) | 2.79 |
| CCC(C(=O)NCc1ccncc1)N(c1cccc(Cl)c1)S(C)(=O)=O (configuration not stated) | -1.901 |
| Cn1cc(-c2nc(C3CCN(S(C)(=O)=O)CC3)cc3c2ncn3C)cn1 | 6.413 |
| COc1ccc(N2CCCC3(C2)CN(c2nncs2)CCO3)cc1 (configuration not stated) | -4.383 |
| O=C1CCOC[C@]2(CN(Cc3ccccc3)C[C@H]2c2ccccc2F)N1 | 94.73 |
| Cc1cnn(C2CN(Cc3noc(C4CC4)n3)C2)c1 | -0.9556 |
| Cc1cnn(-c2ccc(S(=O)(=O)N(C)CC(C)(CO)CO)cc2F)c1 | -2.822 |
| CCN(c1ccccc1C(=O)O)S(=O)(=O)c1cccc2cccnc12 | -1.145 |
| CC(=O)Nc1ncc(-c2ccc(C)cc2)[nH]1 | -15.96 |
| CC(C)c1ccc(OCCC(=O)N(C)C)cc1 | 6.13 |
| CC(=O)N(C)CC(=O)Nc1cnc(-n2ccnc2)nc1 | 3.406 |
| Fc1ccc(CN2CCCn3nnc(COCC4CC4)c3C2)cc1.O=C(O)C(F)(F)F | -22.46 |
